The whole screen tested about 5,500 compounds, of which about 2,000 (36%) were called active. Another 18% or so got no clear call; they are omitted. Rule as the data show it: active = normalized growth mostly below about 0.91 (no sharp cut-off); inconclusive = no clear call, values can overlap the other calls; inactive = mostly above about 0.92. Some of the results follow.
Assay: chemical genetic growth profiling, strain panel (AID 1159580);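 also: tested at 20 µM; growth read once vehicle control cultures reached saturation at 30 °C; 1 = growth at the plate median or of vehicle wells; lower values mean less growth of the strain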
Settings: growth OD

Measured: normalized growth

COC(=O)[C@H]1[C@H]2C[C@H]3c4[nH]c5cc(OC)ccc5c4CCN3C[C@H]2C[C@@H](OC(=O)c2cc(OC)c(OC)c(OC)c2)[C@@H]1OC
inactive: S. cerevisiae deletion strains, locus YKL009W, strain mrt4, hits give low values 0.991 | S. cerevisiae deletion strains, locus YKL068W, hits give low values 0.995 | S. cerevisiae deletion strains, locus YKL085W, strain MDH1 (second series), hits give low values 1 | S. cerevisiae deletion strains, locus YKL085W, strain MDH1, hits give low values 1 | S. cerevisiae deletion strains, locus YKL160W, strain elf1, hits give low values 0.995 | S. cerevisiae deletion strains, locus YKR001C, strain vps1, hits give low values 1.01 | S. cerevisiae deletion strains, locus YKR026C, strain gcn3, hits give low values 0.994 | S. cerevisiae deletion strains, locus YKR091W, strain srl3, hits give low values 1.02 | S. cerevisiae deletion strains, locus YLL001W, strain dnm1, hits give low values 1.03 | S. cerevisiae deletion strains, locus YLL026W, hits give low values 1.02 | S. cerevisiae deletion strains, locus YLL041C, strain sdh2, hits give low values 1.01 | S. cerevisiae deletion strains, locus YLR027C, strain aat2, hits give low values 1.01 | S. cerevisiae deletion strains, locus YLR039C, strain RIC1, hits give low values 0.971 | S. cerevisiae deletion strains, locus YLR058C, strain SHM2, hits give low values 0.992 | S. cerevisiae deletion strains, locus YLR102C, strain apc9, hits give low values 0.981 | S. cerevisiae deletion strains, locus YLR113W, strain HOG1, hits give low values 0.988 | S. cerevisiae deletion strains, locus YLR221C, strain rsa3, hits give low values 1 | S. cerevisiae deletion strains, locus YLR258W, strain gsy2, hits give low values 1.01 | S. cerevisiae deletion strains, locus YLR262C, strain YPT6 (second series), hits give low values 1 | S. cerevisiae deletion strains, locus YLR262C, strain YPT6, hits give low values 1 | S. cerevisiae deletion strains, locus YLR268W, strain sec22, hits give low values 0.987 | S. cerevisiae deletion strains, locus YLR320W, strain mms22, hits give low values 1.01 | S. cerevisiae deletion strains, locus YLR330W, strain CHS5, hits give low values 0.992 | S. cerevisiae deletion strains, locus YLR342W, strain FKS1 (second series), hits give low values 1.04 | S. cerevisiae deletion strains, locus YLR342W, strain FKS1, hits give low values 1.01 | S. cerevisiae deletion strains, locus YLR357W, strain rsc2, hits give low values 1 | S. cerevisiae deletion strains, locus YLR370C, strain arc18, hits give low values 1.01 | S. cerevisiae deletion strains, locus YLR371W, strain rom2, hits give low values 1 | S. cerevisiae deletion strains, locus YLR384C, strain iki3, hits give low values 0.998 | S. cerevisiae deletion strains, locus YLR418C, strain cdc73, hits give low values 0.998 | S. cerevisiae deletion strains, locus YML016C, strain PPZ1, hits give low values 0.998 | S. cerevisiae deletion strains, locus YML032C, strain rad52, hits give low values 0.991 | S. cerevisiae deletion strains, locus YML120C, strain ndi1, hits give low values 1.01 | S. cerevisiae deletion strains, locus YML124C, strain tub3, hits give low values 1.01 | S. cerevisiae deletion strains, locus YMR058W, strain fet3, hits give low values 1.01 | S. cerevisiae deletion strains, locus YMR078C, strain ctf18, hits give low values 1 | S. cerevisiae deletion strains, locus YMR125W, strain sto1, hits give low values 1.02 | S. cerevisiae deletion strains, locus YMR129W, hits give low values 0.999 | S. cerevisiae deletion strains, locus YMR205C, strain PFK2, hits give low values 1.02 | S. cerevisiae deletion strains, locus YMR223W, strain ubp8, hits give low values 1.02 | S. cerevisiae deletion strains, locus YMR231W, strain pep5, hits give low values 1.01 | S. cerevisiae deletion strains, locus YMR263W, strain SAP30, hits give low values 0.98 | S. cerevisiae deletion strains, locus YMR307W, strain GAS1, hits give low values 1.16 | S. cerevisiae deletion strains, locus YNL067W, strain RPL9B, hits give low values 0.961 | S. cerevisiae deletion strains, locus YNL071W, strain lat1, hits give low values 1.02 | S. cerevisiae deletion strains, locus YNL128W, strain TEP1, hits give low values 0.954 | S. cerevisiae deletion strains, locus YNL153C, strain GIM3, hits give low values 0.99 | S. cerevisiae deletion strains, locus YNL183C, strain NPR1, hits give low values 0.909 | S. cerevisiae deletion strains, locus YNL209W, strain ssb2, hits give low values 1.01 | S. cerevisiae deletion strains, locus YNL233W, strain BNI4, hits give low values 0.981 | S. cerevisiae deletion strains, locus YNL248C, strain rpa49, hits give low values 1 | S. cerevisiae deletion strains, locus YNL250W, strain rad50, hits give low values 0.985 | S. cerevisiae deletion strains, locus YNL271C, strain bni1, hits give low values 1.02 | S. cerevisiae deletion strains, locus YNL298W, strain CLA4, hits give low values 0.996 | S. cerevisiae deletion strains, locus YNL307C, strain MCK1, hits give low values 0.987 | S. cerevisiae deletion strains, locus YNL322C, strain KRE1 (second series), hits give low values 1.01 | S. cerevisiae deletion strains, locus YNL322C, strain KRE1, hits give low values 1 | S. cerevisiae deletion strains, locus YNR049C, strain mso1, hits give low values 1.02 | S. cerevisiae deletion strains, locus YNR052C, strain pop2, hits give low values 0.995 | S. cerevisiae deletion strains, locus YOL012C, strain htz1 2.11 | S. cerevisiae deletion strains, locus YOL147C, strain pex11, hits give low values 0.984 | S. cerevisiae deletion strains, locus YOR001W, strain rrp6, hits give low values 1.01 | S. cerevisiae deletion strains, locus YOR061W, strain CKA2, hits give low values 0.998 | S. cerevisiae deletion strains, locus YOR069W, strain VPS5, hits give low values 1 | S. cerevisiae deletion strains, locus YOR070C, strain gyp1, hits give low values 1.02 | S. cerevisiae deletion strains, locus YOR080W, strain dia2, hits give low values 1.01 | S. cerevisiae deletion strains, locus YOR083W, strain WHI5, hits give low values 0.987 | S. cerevisiae deletion strains, locus YOR106W, strain vam3, hits give low values 1 | S. cerevisiae deletion strains, locus YOR136W, strain idh2, hits give low values 0.997 | S. cerevisiae deletion strains, locus YOR144C, strain elg1, hits give low values 1.01 | S. cerevisiae deletion strains, locus YOR184W, strain ser1, hits give low values 1.01 | S. cerevisiae deletion strains, locus YOR231W, strain MKK1, hits give low values 0.948 | S. cerevisiae deletion strains, locus YOR265W, strain rbl2, hits give low values 1.02 | S. cerevisiae deletion strains, locus YOR270C, strain vph1, hits give low values 1.08 | S. cerevisiae deletion strains, locus YOR290C, strain snf2, hits give low values 0.971 | S. cerevisiae deletion strains, locus YOR316C, strain cot1, hits give low values 0.989 | S. cerevisiae deletion strains, locus YPL051W, strain arl3, hits give low values 0.977 | S. cerevisiae deletion strains, locus YPL055C, strain LGE1, hits give low values 0.978 | S. cerevisiae deletion strains, locus YPL078C, strain atp4, hits give low values 1 | S. cerevisiae deletion strains, locus YPL106C, strain sse1, hits give low values 0.999 | S. cerevisiae deletion strains, locus YPL240C, strain hsp82, hits give low values 1.03 | S. cerevisiae deletion strains, locus YPL256C, strain CLN2, hits give low values 0.977 | S. cerevisiae deletion strains, locus YPR119W, strain clb2, hits give low values 0.994 | S. cerevisiae deletion strains, locus YPR141C, strain kar3, hits give low values 1.01 | S. cerevisiae deletion strains, locus YPR163C, strain tif3, hits give low values 0.989 | S. cerevisiae deletion strains, locus YPR167C, strain met16, hits give low values 0.998 | S. cerevisiae deletion strains, strain wtn01, hits give low values 0.992 | S. cerevisiae strains, strain wild type, hits give low values 1
